# Compounds with a hit are over-represented: about 1.6% of the library has one in this group of screens.
# V-ATPase pHluor = regulators of yeast V-ATPase proton pumping, primary screen, pHLuorin cytosolic pH fluorescence; S. cerevisiae; response, % at 10 µM; 350,000 compounds, 0.37% hits; AID 504577, 2011; in the data active = response mostly above about 7.3%, no sharp cut-off; inactive = mostly below about 5.4%; also: actives read high
# PERK inhibitor = block of dimerizer-induced PERK translation repression, primary screen, PERK inhibitor project, CHO PERK-DD cells, SEAP luminescence, HTS; 220,000 compounds, 0.17% hits; AID 1416, 2008; CHO PERK-DD fusion, SEAP luminescence translation reporter; inhibition, % at 5.6 µM;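 active = inhibition above the mean inhibition of all tested compounds plus 3 SD, set separately per screening campaign, cut at about 2.9% in these data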;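 also: PERK kinase domain activated by AP20187 dimerizer at 100 nM; 0% = DMSO with dimerizer and 100% = rapamycin at 8.4 µM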
# NALP1 yeast inh = NALP1 inflammasome inhibitors in reconstituted yeast, colorimetric, S. cerevisiae, triplicate retest; S. cerevisiae NALP1/ASC/caspase-1 growth, X-gal OD620, 72 h; inhibition, % at 10 µM; 280,000 compounds, 0.61% hits; AID 2071, 2009; in the data active = inhibition mostly above about 24%, no sharp cut-off; inactive = mostly below about 32%
# NALP3 yeast inh = NALP3 inflammasome inhibitors in reconstituted yeast, primary screen, luminescence, uHTS | Yeast reconstituted NLRP3/ASC/caspase-1, beta-gal luminescence, 24 h | inhibition, % at 10 µM | AID 2825, 2010 | 330,000 compounds, 0.39% hits;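 active = inhibition of 50% or more; inactive = inhibition below 50%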;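 also: plate controls were induced DMSO wells for no effect and uninduced yeast grown without galactose for full effect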
# Yeast superoxide = reduction of superoxide in aged yeast, primary screen, HTS; S. cerevisiae aged cells, superoxide DHE fluorescence; hits give low values; superoxide response (% of plate mean), % at 10 µM; 330,000 compounds, 0.18% hits; AID 2690, 2010;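 active = superoxide response under a set limit, about three screen SD below normal, cut at about 65% in these data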;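 also: yeast aged for seven days with compound at 30 °C before DHE staining; 100% = average MFI of all compound-treated wells on the plate with controls excluded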
# Rce1 inh = yeast Rce1p protease inhibitors, primary screen, biochemical, fluorescence, cell-free homogeneous. CAAX prenyl protease 2 (Saccharomyces cerevisiae (strain ATCC 204508 / S288c)), Q03530. yeast membranes, quenched prenylated peptide cleavage fluorescence. calls only. 290,000 compounds, 0.27% hits;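 active = fall in fluorescence gain of 50% or more versus controls, with final raw signal at or below 3038400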;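 also: plate controls were neutral control wells for no effect and wells lacking membranes for full effect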
# Target sequence (Q03530 whole entry, looked up): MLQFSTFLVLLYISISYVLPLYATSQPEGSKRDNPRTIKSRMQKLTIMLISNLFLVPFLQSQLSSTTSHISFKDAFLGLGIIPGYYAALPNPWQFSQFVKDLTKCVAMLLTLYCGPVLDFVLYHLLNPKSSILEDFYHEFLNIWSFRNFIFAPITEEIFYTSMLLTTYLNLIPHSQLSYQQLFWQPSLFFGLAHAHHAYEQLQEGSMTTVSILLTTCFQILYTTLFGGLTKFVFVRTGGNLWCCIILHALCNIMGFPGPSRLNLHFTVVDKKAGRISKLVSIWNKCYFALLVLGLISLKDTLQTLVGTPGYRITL
# NALP3 yeast conf = NALP3 inhibitors retested in yeast, confirmation, luminescence, single concentration | 1,300 compounds, 81% hits | AID 435006, 2010 | yeast expressing human NALP3 | shares compounds with NALP3 yeast inh | inhibition, % at 10 µM; in the data active = inhibition above about 48%
# Casp1-ASC yeast = CASP1-PYCARD signaling inhibition in yeast, confirmatory test, counterassay for NLRP3 inhibitor program, one-dose; shares compounds with NALP3 yeast inh; 1,000 compounds, 66% hits; inhibition, % at 10 µM; yeast expressing Caspase-1-ASC, luminescence counter screen; AID 488784, 2010
# NALP3 yeast rt = NALP3 inhibitors in yeast, repeat test, confirmation, luminescence, single concentration, retest | shares compounds with NALP3 yeast inh | yeast expressing human NALP3, luminescence read-out | inhibition, % at 10 µM | 1,000 compounds, 53% hits
# An asterisk follows results filed as active; i = inactive; nt = no result shown; + = active, no number; ! = repeats disagree. Rule as the data show it, unless noted: active = inhibition above about 50%; inactive = the rest.
SMILES,V-ATPase pHluor,PERK inhibitor,NALP1 yeast inh,NALP3 yeast inh,Yeast superoxide,Rce1 inh,NALP3 yeast conf,Casp1-ASC yeast,NALP3 yeast rt
C[C@]12CCC(=O)CC1CCC1C2CC[C@@]2(C)C1CC[C@@]21CCO1 (stereo partly specified),0,nt,11,41,82,i,nt,nt,nt
CC(C)COc1ccc(CSCCNC(=S)Nc2ccccc2)cc1,-2,1,14,53*,94,i,80*,58*,41
CCc1ccc(NC(=O)c2nc(S(=O)(=O)Cc3ccccc3)ncc2Cl)cc1,2,nt,12,60*,129,i,73*,54*,66*
C=CCOc1ccc(/C=C/C(C)=N\O)cc1,-2,0,19,59*,86,i,68*,60*,47
N#Cc1nc(COc2ccccc2)oc1N1CCCCC1,2,-1,-3,62*,92,i,70*,60*,48
Cc1noc(C)c1COc1ccc(C(=O)N2CCN(c3cccc(Cl)c3)CC2)cc1,-5,nt,nt,13,nt,nt,nt,nt,nt
Cc1cccc(NC(=O)COc2cccc3c2CCNC3=O)c1,1,nt,nt,nt,nt,nt,nt,nt,nt
NC(=O)CCC(C(=O)O)N1C(=O)C2C3CCC(C3)C2C1=O (stereo unspecified),-2,nt,nt,nt,nt,nt,nt,nt,nt
C[C@]12CCC3C(CC[C@H]4CC(O)CC[C@]34C)C1CC/C2=N/NC(=O)c1ccncc1 (stereo partly specified),-1,nt,20,56*,89,i,80*,55*,44
COc1ccc(OC)c(NC(=O)C2CCN(c3ncccn3)CC2)c1,3,-1,20,-5,97,i,nt,nt,nt
CCOC(=O)CCSc1nc2c(c(C(F)(F)F)c1C#N)CCC2,-2,1,13,60*,88,i,47*,64*,59*
CCCCCCN1C[C@@H](n2cc(COC(=O)c3ccccc3)nn2)[C@H](O)C[C@@H]1c1ccc(OC)cc1,1,nt,nt,nt,nt,nt,nt,nt,nt
C[C@]12CCC3C(CC[C@H]4CC(O)CC[C@]34C)C1CC/C2=N/O (stereo partly specified),5,nt,30,51*,86,i,73*,71*,55*
CC(C)N(Cc1ccccc1)S(=O)(=O)c1ccc(F)cc1,0,nt,14,51*,93,i,56*,29,31
Cc1ccc(S(=O)(=O)N(C)/N=C/c2ccc(N(C)C)cc2)cc1,9,nt,23,51*,97,i,54*,19,27
COc1ccc(Nc2cc(C)c3ccc(O)cc3n2)cc1,1,-2,+,76*,107,i,91*,nt,nt
O=S(=O)(NC1CC2CCC1C2)c1ccc(Br)s1 (stereo unspecified),-3,0,0,50*,189,i,63*,59*,40
Fc1cccc(/C=N/Nc2nncc3ccccc23)c1,12,nt,12,57*,95,i,63*,44,38
COc1cc2cc(C(=O)N3CCN(Cc4ccc5c(c4)OCO5)CC3)[nH]c2cc1OC,-4,nt,21,-9,86,i,nt,nt,nt
CCC1Nc2ncnc(N3CCN(c4ccccn4)CC3)c2N(Cc2ccc(Cl)cc2)C1=O (stereo unspecified),-4,nt,nt,51*,100,i,60*,38,52*
COc1ccc(C(=O)Nc2nc3ccccc3[nH]2)cc1,-2,nt,6,51*,103,i,81*,60*,48
Oc1ccc(/C=N/Nc2ccnc3cc(Cl)ccc23)c(O)c1,-5,-1,nt,20,105,i,nt,nt,nt
COc1cc(-c2nnc(COC(=O)c3ccc([N+](=O)[O-])o3)o2)cc(OC)c1OC,2,nt,nt,nt,nt,nt,nt,nt,nt
CC(C)N1C(=O)S/C(=C\c2ccc(-c3ccc(Cl)c(C(=O)O)c3)o2)C1=O,-4,nt,2,20,105,i,nt,nt,nt
FC(F)(F)c1cc(-c2ccco2)nc(NCc2cccnc2)n1,1,-1,6,53*,91,i,66*,52*,36
SMILES,V-ATPase pHluor,PERK inhibitor,NALP1 yeast inh,NALP3 yeast inh,Yeast superoxide,Rce1 inh,NALP3 yeast conf,Casp1-ASC yeast,NALP3 yeast rt
Cc1ccc(-c2c[nH]c(=S)n2-c2ccccc2F)cc1,-1,1,-8,55*,119,i,38,nt,nt
CCOc1cc(C)c(S(=O)(=O)N2CCCCC2)cc1C,5,0,1,74*,87,i,76*,80*,65*
CCC(=O)n1nc(-c2ccccc2)nc1N,2,1,2,15,94,i,nt,nt,nt
CC(C)CCNC(=O)c1ccc(-c2ccccc2)cc1,nt,1,0,52*,101,i,61*,47,36
Cc1nc2cc(NC(=O)c3ccc([N+](=O)[O-])s3)ccc2s1,-1,nt,13,61*,100,i,68*,nt,nt
C[C@]12C=C[C@H](O)CC1=CCC1C2CC[C@@]2(C)C1CCC21OCCO1 (stereo partly specified),-1,nt,nt,57*,80,nt,71*,nt,nt
CCC[C@H]1CN(c2ccccc2)C(=O)[C@@H]1CC(=O)NC,-1,nt,nt,nt,nt,nt,nt,nt,nt
Cc1cc(C)c2c(N)c(-c3nc4ccccc4[nH]3)sc2n1,-1,0,-6,50*,86,i,62*,37,41
S=C(Nc1ccc2nsnc2c1)NC1CCCCC1,11,0,17,9,90,i,nt,nt,nt
COc1ccccc1C(=O)Nc1nc2ccccc2[nH]1,-1,nt,12,60*,86,i,78*,79*,31
O=C1C2C3C=CC(CC3)C2S(=O)(=O)C2C3C=CC(CC3)C12 (stereo unspecified),5,nt,nt,nt,nt,nt,nt,nt,nt
c1ccc(-c2ncc(-c3ccn[nH]3)s2)cc1,6,1,-3,65*,100,i,84*,79*,64*
COc1ccccc1C(C)Nc1nc(-c2cccnc2)nc2ccccc12 (stereo unspecified),3,nt,16,19,96,i,nt,nt,nt
COc1cc(OC)c(OC)cc1/C=C/C(=O)OCC(=O)Nc1c(C)n(C)n(-c2ccccc2)c1=O,2,nt,nt,nt,nt,nt,nt,nt,nt
N#C/C(N=Nc1ccccc1O)=N\Nc1ccccc1O,-2,nt,nt,28,87,i,nt,nt,nt
COCOCCn1cc(CN2CCS(=O)(=O)N(Cc3ccc(-c4ccc(Cl)c(Cl)c4)cc3)C(C(C)C)C2=O)nn1 (stereo unspecified),2,nt,nt,nt,nt,nt,nt,nt,nt

# Screening data: PubChem, several laboratories
